Test results as given in PubChem BioAssay (NCATS).
Inconclusive results are not listed. Activity calls are given as the source filed them. Unless noted, calls come from the whole dose curve; as a rule, active = well fitted curve in the direction sought with a large enough effect; inconclusive = small, poorly fitted or top-dose-only effect, or another doubt; inactive = no such curve, though single readings can be large; an effect the other way counts as inactive or inconclusive.

What was measured:
[1] = molecular target: Luciferin 4-monooxygenase (Photinus pyralis) (UniProt P08659); experiment: Biochemical firefly luciferase enzyme assay for NPC (AID 624030); note: nearly all actives have a fitted effect of over 70% in size; note: potency is the fitted concentration of half-maximal effect
Luciferin 4-monooxygenase (Photinus pyralis), sequence (P08659 whole entry, looked up): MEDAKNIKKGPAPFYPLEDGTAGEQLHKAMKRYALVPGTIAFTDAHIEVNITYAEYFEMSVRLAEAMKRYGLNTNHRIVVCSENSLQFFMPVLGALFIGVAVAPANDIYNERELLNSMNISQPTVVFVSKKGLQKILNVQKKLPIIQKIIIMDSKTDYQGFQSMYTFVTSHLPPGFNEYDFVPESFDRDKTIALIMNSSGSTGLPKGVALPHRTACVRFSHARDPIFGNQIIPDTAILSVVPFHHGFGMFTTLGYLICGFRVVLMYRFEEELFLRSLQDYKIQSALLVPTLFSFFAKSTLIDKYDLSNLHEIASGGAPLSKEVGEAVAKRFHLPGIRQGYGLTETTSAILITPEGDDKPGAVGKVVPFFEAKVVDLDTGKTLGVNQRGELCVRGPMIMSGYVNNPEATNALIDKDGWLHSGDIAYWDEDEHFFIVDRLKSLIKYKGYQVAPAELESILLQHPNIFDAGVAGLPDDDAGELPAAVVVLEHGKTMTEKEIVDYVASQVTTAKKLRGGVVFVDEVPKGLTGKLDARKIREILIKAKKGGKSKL
Method in brief: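 Purified P. pyralis luciferase at 10 nM in 50 mM Tris Acetate (final), luminescence read within 5 minutes of enzyme addition to compounds. Activity normalised to PTC124 versus DMSO; concentration-response curves classed by r2, magnitude and activity.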

[2] = S16 Schwann cell viability assay (CellTiter-Glo assay) (AID 624031); note: nearly all actives have a fitted effect of over 70% in size; note: potency is the fitted concentration of half-maximal effect
Method in brief: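 Native S16 rat Schwann cells, 500-750 cells/well in DMEM with 10% FBS, dosed with compound after overnight culture and incubated 24h at 37 degree Celsius/5% CO2. Viability by CellTiter-Glo luminescence; % activity normalized to no-cell wells and DMSO-treated cells.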

[3] = S16 Schwann cell PMP22 intronic element firefly luciferase assay (AID 624032); note: nearly all actives have a fitted effect of over 30% in size; note: potency is the fitted concentration of half-maximal effect
Method in brief: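 Rat S16 Schwann cells stably carrying firefly luciferase driven by a PMP22 intronic element, in 10% FBS, treated 24 h at 37 C. ONE-Glo luminescence normalized to PTC124 control and DMSO (0%); curves classed by r2, magnitude and activity.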

[4] = S16 Schwann cell PMP22 intronic element beta-lactamase assay (AID 624044; calls by dose curve; note: nearly all actives have a fitted effect of over 15% in size; note: potency is the fitted concentration of half-maximal effect)
Method in brief: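 Beta-lactamase reporter under a PMP22 intronic regulatory element in stable S16 rat Schwann cells; 24 h compound exposure. 460 nm blue signal normalized between DMSO (0%) and potassium clavulanate, with 535 nm FRET tracking viability; curves classed by r2 and response.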

[5] = molecular target: Glutaminase kidney isoform, mitochondrial (Homo sapiens) (UniProt O94925); experiment: qHTS for Inhibitors of Glutaminase (GLS): LOPAC Validation (AID 624146); note: nearly all actives have a fitted effect of over 60% in size; note: potency is the fitted concentration of half-maximal effect
Glutaminase kidney isoform, mitochondrial (Homo sapiens), sequence (O94925 whole entry, looked up, canonical isoform): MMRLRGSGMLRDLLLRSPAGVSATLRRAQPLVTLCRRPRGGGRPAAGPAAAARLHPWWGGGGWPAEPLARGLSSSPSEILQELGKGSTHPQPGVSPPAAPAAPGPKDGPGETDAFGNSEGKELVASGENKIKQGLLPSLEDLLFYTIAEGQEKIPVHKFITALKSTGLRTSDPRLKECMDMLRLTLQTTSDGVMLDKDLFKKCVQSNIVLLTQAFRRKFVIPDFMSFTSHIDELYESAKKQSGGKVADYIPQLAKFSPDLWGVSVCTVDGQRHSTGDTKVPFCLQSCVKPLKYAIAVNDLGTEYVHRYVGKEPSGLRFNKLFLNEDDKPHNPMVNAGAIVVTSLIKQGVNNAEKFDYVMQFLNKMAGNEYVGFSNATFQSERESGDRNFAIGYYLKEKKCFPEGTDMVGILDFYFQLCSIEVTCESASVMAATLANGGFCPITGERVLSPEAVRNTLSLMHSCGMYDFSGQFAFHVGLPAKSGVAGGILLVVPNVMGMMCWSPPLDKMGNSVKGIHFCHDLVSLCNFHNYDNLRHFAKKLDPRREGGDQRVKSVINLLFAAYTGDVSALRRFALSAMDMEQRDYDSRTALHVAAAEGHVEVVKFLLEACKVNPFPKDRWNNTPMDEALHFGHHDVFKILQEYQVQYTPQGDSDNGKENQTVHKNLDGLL
Method in brief: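 Glutamate formation by hKGA was monitored fluorometrically using coupled glutamate oxidase, HRP and Amplex Red. Substrate was added as 1 mM L-glutamine solution; incubation was 30 min at RT after an initial read.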

[6] = qHTS of Trypanosoma Brucei Inhibitors: LOPAC Validation (AID 624147); note: potency is the fitted concentration of half-maximal effect
Method in brief: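 Luminescent Kinase-Glo Plus end-point after 45 min room-temperature reaction of T. brucei pyruvate kinase started with 130 uM ADP (final). Buffer TEA 50 mM pH 7.2 with KCl, MgCl2, BSA, Tween-20; titration-based qHTS with fitted concentration-effect curves.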

[7] = molecular target: Glucagon-like peptide 1 receptor (Homo sapiens) (UniProt P43220); experiment: qHTS of GLP-1 Receptor Agonists: LOPAC Validation (AID 624148);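 note: higher luminescence signal means agonism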
Glucagon-like peptide 1 receptor (Homo sapiens), sequence (P43220 whole entry, looked up): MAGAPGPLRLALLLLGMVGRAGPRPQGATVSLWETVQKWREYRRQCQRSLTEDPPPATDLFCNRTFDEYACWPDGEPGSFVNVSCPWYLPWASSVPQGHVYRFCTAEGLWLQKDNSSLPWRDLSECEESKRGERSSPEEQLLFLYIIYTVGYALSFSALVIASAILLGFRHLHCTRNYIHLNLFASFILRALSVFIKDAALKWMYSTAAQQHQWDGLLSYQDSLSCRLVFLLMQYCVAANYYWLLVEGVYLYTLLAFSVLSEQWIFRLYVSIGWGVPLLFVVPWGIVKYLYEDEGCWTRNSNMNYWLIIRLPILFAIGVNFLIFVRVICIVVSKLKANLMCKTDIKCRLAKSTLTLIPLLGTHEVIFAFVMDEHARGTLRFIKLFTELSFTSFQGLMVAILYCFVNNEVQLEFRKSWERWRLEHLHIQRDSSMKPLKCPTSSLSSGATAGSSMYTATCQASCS
Method in brief: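 HEK293 cells stably co-expressing GLP-1R and a cAMP-responsive luciferase reporter, plated 12 hours before compound, then incubated 4-6 hr at 37 deg C. Luminescence read 12 min after detection reagent.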

[8] = qHTS of Nrf2 Activators: LOPAC Validation (AID 624149)
Method in brief: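 Following overnight seeding in 5% FBS OPTI-MEM, AREc32_Fluc cells receive compounds for a 24 hr incubation at 37 deg C with 5% CO2. Steady-Glo is added, and after 30 min at RT luminescence is recorded.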

Measured: Potency

CCNC(C)Cc1cccc(C(F)(F)F)c1 (stereo unspecified)
inactive: [1] | [2] | [3] | [4]

COc1ccc2c(c1O)-c1cccc3c1[C@@H](C2)N(C)CC3
active: [5] 3.55 µM
inactive: [6] | [7] | [8]

Cc1cc([C@@H]2CCCN2C)on1
inactive: [5] | [6] | [7] | [8]

c1ccc(C2(N3CCCC3)CCCCC2)cc1
inactive: [2] | [4]

CCNC(=O)[C@H]1O[C@@H](n2cnc3c(N)ncnc32)[C@H](O)[C@@H]1O
inactive: [5] | [6] | [7] | [8]

CC(=O)OC1CN2CCC1CC2 (stereo unspecified)
inactive: [1] | [2] | [4]

CCN1C[C@@]2(COC)C3[C@@H](OC)C4[C@@H]1C3([C@@H]1C[C@]3(O)[C@H](OC(=O)c5ccccc5)[C@@H]1[C@]4(OC(C)=O)[C@@H](O)[C@@H]3OC)[C@H](OC)C[C@H]2O
inactive: [5] | [6] | [7] | [8]

O[C@H]1[C@H]2[C@H](O)CCCN2C[C@H]1O
inactive: [1] | [2] | [3] | [4]

N#CCCN
inactive: [5] | [6] | [7] | [8]

CN(C(=O)Cc1ccc(Cl)c(Cl)c1)C(CN1CCCC1)c1cccc(OCC(=O)O)c1 (stereo unspecified)
inactive: [5] | [6] | [7] | [8]

c1ccc2sc(SNC3CCCCC3)nc2c1
inactive: [2] | [3] | [4]

C[C@@H](Cc1ccccc1)NCCC(c1ccccc1)c1ccccc1
inactive: [1] | [3] | [4]

C=CCN(C1=NCCN1)c1c(Cl)cccc1Cl
inactive: all assays above

c1cc2c(c(NC3=NCCN3)c1)CCCC2
inactive: [2] | [3] | [4]

C[N+]1(C)CCc2cc3c(cc2[C@H]1[C@@H]1OC(=O)c2c1ccc1c2OCO1)OCO3
inactive: [5] | [6] | [7] | [8]

C=CCN1CC[C@]23c4c5ccc(O)c4O[C@@H]2/C(=N/N=C2\CC[C@@]4(O)C6Cc7ccc(O)c8c7[C@@]4(CCN6CC=C)[C@@H]2O8)CC[C@@]3(O)C1C5
active: [5] 2 µM
inactive: [6] | [7] | [8]

[Cl-].[Cl-].[Hg+2]
active: [2] 2.56 µM | [3] 0.809 µM | [4] 3.16 µM

C[N+]1(C)C2CCC1CC(OC(=O)c1c[nH]c3ccccc13)C2 (stereo unspecified)
not listed: [1]
inactive: all other assays above

c1ccc2cc(CC3=NCCN3)ccc2c1
not listed: [1]
inactive: all other assays above

NCCc1c[nH]c2ccc(C(N)=O)cc12
inactive: [5] | [6] | [7] | [8]

NCC(CP(=O)(O)O)c1ccc(Cl)cc1 (stereo unspecified)
inactive: [5] | [6] | [7] | [8]

O=c1c2ccccc2[se]n1-c1ccccc1
inactive: [4]
active: [1] 8.09 µM | [2] 12.8 µM | [3] 28.7 µM | [5] 2.82 µM | [6] 19 µM

CC12NC(Cc3ccccc31)c1ccccc12 (stereo unspecified)
not listed: [2]
inactive: all other assays above

c1ccc2c(c1)[I+]c1ccccc1-2
inactive: [5] | [6] | [7] | [8]

CCS(=O)(=O)Nc1cccc(C(=C2CCCCC2)c2cnc[nH]2)c1
inactive: [5] | [6] | [7] | [8]

CCCN1CCc2cc(O)cc3c2[C@H]1Cc1ccc(O)c(O)c1-3
active: [5] 1.41 µM
inactive: [6] | [7] | [8]

CN1CC[C@@]2(C)c3cc(OC(=O)Nc4ccccc4)ccc3N(C)[C@@H]12
inactive: [6] | [7] | [8]
active: [5] 1.12 µM

C[C@H](N)Cc1cccc(C(F)(F)F)c1
inactive: [5] | [6] | [7] | [8]

Cc1sc2ccccc2c1CC1=NCCN1
inactive: all assays above

CN1CCc2cccc(Cl)c2CC1
inactive: [5] | [6] | [7] | [8]

CCCN(CCC)C1Cc2cc(OC)c(OC)cc2C1
inactive: [5] | [6] | [7] | [8]
